High-throughput results deposited in PubChem by several laboratories.
Shown are actives, neighbours in structure and some others; about 4.9% of the full set was active somewhere.
HSF1 inhib = HSF1 inhibition | NIH3T3-HGL HSE-luciferase, MG132-induced, luminescence 8 h; stronger effect = lower value | activity change, negative = inhibition, % at 7.5 µM (by protocol) | 300,000 compounds, 0.77% hits;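 active = more than half of replicate wells show activity change below -50%, luminescence cut by over half; inconclusive = some wells, but at most half, below -50%; inactive = no replicate well below -50%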;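 also: luciferase reports HSF-1 transcriptional activity via heat shock element; 0% = median of DMSO wells and -100% = zero luminescence signal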
Platelet DG rel = modulates dense granule release in human platelets. 300,000 compounds, 0.22% hits. inhibition, %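 (compounds screened at 7.5 µM in platelet-rich plasma)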. AID 1663. human platelet-rich plasma, SFLLRN dense granule ATP release, luminescence;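 active = mean replicate score, as percent of positive control, at or above 50; inconclusive = mean below 50 but at least one replicate at or above 50; inactive = mean and every replicate below 50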
dFosB act = mouse delta FosB homodimer activation; P13346; purified delta FosB, TAMRA-CDK5 oligo fluorescence polarization; percent of positive-control signal above neutral wells; activation, % at 25 µM; 340,000 compounds, 0.99% hits; AID 493131;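 active = mean activation above about 17%, with every replicate also reaching it, limit read from the data, passing the limit was not always enough; inconclusive = only one of the two conditions met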
Target sequence (P13346 whole entry, looked up): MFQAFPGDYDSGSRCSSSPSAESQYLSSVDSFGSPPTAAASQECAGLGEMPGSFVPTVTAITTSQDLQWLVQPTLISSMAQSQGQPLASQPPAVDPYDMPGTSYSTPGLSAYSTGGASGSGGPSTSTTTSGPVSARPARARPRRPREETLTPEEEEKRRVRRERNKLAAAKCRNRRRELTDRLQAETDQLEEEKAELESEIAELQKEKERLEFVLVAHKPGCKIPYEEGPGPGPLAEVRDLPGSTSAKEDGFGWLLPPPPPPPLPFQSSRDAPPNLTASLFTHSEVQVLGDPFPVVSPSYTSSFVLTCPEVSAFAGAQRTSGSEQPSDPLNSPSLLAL
HSF-1 act = increases HSF-1 driven luciferase reporter signal; NIH3T3-HGL HSF-1 luciferase reporter, MG132, 8 h; 100% = twice DMSO control signal; activation, % at 9 µM; 300,000 compounds, 1.7% hits;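 active = mean replicate activation of at least 50% with a set share of replicates each reaching 50%; inconclusive = only one of those two conditions met; inactive = mean below 50% and too few replicates reaching it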;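 also: 0% = median of the neutral control wells and 100% = twice that signal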
HSP90 inh = inhibitors of HSP90 luciferase refolding in rabbit reticulocyte lysate; luciferase refolding luminescence, 3 h; inhibition, % at 5.6 µM; 290,000 compounds, 0.91% hits; AID 1789;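 active = inhibition above the screen-wide mean plus 3 SD, computed separately per campaign, cut at about 16% in these data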;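 also: 0% = DMSO wells and 100% = 60 µM geldanamycin wells; inhibitors lower the luminescence because luciferase stays unfolded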
MPTP inh = permeability transition pore inhibition; 360,000 compounds, 1.4% hits; AID 602449; isolated mouse mitochondria, Ca2+ swelling absorbance, 30 min; inhibition, % at 10 µM;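 active = inhibition of 50% or more, scaled per plate between neutral and stimulator controls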;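 also: 0% = DMSO wells given calcium and 100% = 1 mM EGTA wells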
* marks the source's active call; other numbers are inactive results; ? = inconclusive; · = no result given; ! = not confirmed by another sample.

SMILES | HSF1 inhib | Platelet DG rel | dFosB act | HSF-1 act | HSP90 inh | MPTP inh
O=C(Cn1cnc2ccccc2c1=O)c1ccc(Cl)cc1 | 6.5 | 3.0 | -2.2 | 47.5 | 0.0 | 0.7
COc1ccc(/C=C/C(=O)Nc2cc(=O)n(C)c(=O)n2C)cc1 | 27.5 | 11.8 | -13.1 | 59.9* | -4.0 | 0.4
CS(=O)(=O)Nc1nc2ccccc2[nH]1 | -81.8* | 2.5 | -1.5 | -85.7 | -1.4 | 0.3
Cc1cccc(/N=C/c2nc(-c3ccccc3Br)oc2O)n1 | 45.0 | -4.1 | 1.8 | 90.6* | 1.0 | -0.7
Oc1c(C(Nc2nccs2)c2ccc(C(F)(F)F)cc2)ccc2cccnc12 (stereo not drawn) | -59.5* | 0.0 | -10.3 | -69.9 | 1.7 | -0.3
Nc1nonc1-n1nnc(C(=O)N/N=C/c2ccc(OCc3ccccc3)cc2)c1COc1ccc(F)cc1 | 3.5 | 8.5 | -0.2 | 3.5 | -1.0 | 0.9
O=C(CCNC(=O)c1ccccc1)NNC(=O)c1ccccc1Br | · | · | 2.5 | · | · | 0.2
CCOc1ccc(NS(=O)(=O)c2ccc(C(=O)N3CCCCCC3)cc2)cc1 | -0.7 | 2.2 | -7.6 | 6.8 | · | 25.0
COc1cccc(NC(=O)C(OC(=O)/C=C/c2ccc3c(c2)OCO3)c2ccccc2)c1 (stereo not drawn) | 17.1 | 0.8 | -1.6 | 54.2* | 8.6 | 3.9
O=C(NCc1ccc(F)cc1)Nc1ccc(Cl)cc1 | 17.0 | -0.6 | 1.6 | 23.5 | 2.0 | 37.6
CCOC(=O)c1sc(N2C(=O)C(O)=C(C(=O)c3ccc(C)o3)C2c2cccc([N+](=O)[O-])c2)nc1C (stereo not drawn) | 8.9 | 50.5* | 0.1 | 11.4 | 0.1 | -0.2
CC(OC(=O)CN1C(=O)NC(C)(C)C1=O)C(=O)c1ccccc1 (stereo not drawn) | -6.4 | -0.3 | 1.9 | -1.7 | 0.6 | -0.5
Cc1onc(-c2ccccc2)c1C(=O)N=C(N)c1ccc(C(F)(F)F)cc1 | 40.4 | -10.4 | -11.4 | 82.1* | 2.6 | 4.7
CCCOC(=O)c1ccc(NC(=O)c2ccoc2C)cc1 | 33.3 | ? | -11.2 | 56.2* | -4.3 | -5.9
Cn1nc(C(=O)Nc2nc3ccc(S(C)(=O)=O)cc3s2)ccc1=O | -3.1 | 53.0* | -0.5 | 8.1 | 3.4 | -1.0
CC1=NNC(=O)C1CC(=O)N/N=C/C(Br)=C/c1ccccc1 (stereo not drawn) | -10.3 | 3.8 | -1.7 | -8.0 | 2.5 | 3.2
CCC1=[N+](CC(=O)c2ccc(C)cc2)CCn2cccc21 | 32.1 | -1.3 | -2.3 | 50.9* | -1.3 | 0.3
CCC(N=c1cc(-c2ccc(OC)cc2)oc2ccc(C)cc12)C(=O)O (stereo not drawn) | 31.7 | -5.3 | -14.9 | 58.7* | 3.0 | -4.0
COc1ccc(C(=O)/C=C/Nc2cc(C)on2)c(OC)c1 | -58.2* | -0.4 | -10.7 | -66.2 | -3.0 | 0.9
COc1ccccc1-c1cc(NC=O)c2ncc(-c3ccc(S(C)(=O)=O)cc3)n2c1 | · | · | · | · | · | -0.1
CN(C)CCCN(C(=O)c1ccc(S(=O)(=O)N2CCc3ccccc32)cc1)c1nc2ccc(F)cc2s1 | 8.7 | -3.2 | -14.9 | 5.4 | -0.1 | 0.2
Cc1cccc(NC(=O)c2sc3nc(N)c(C#N)cc3c2N)c1 | -1.3 | 13.4 | 2.3 | 18.8 | -2.3 | 0.0
COc1ccccc1CNC(=O)N1CCN(c2ccccc2C)CC1 | -72.0* | -46.3 | -5.4 | -77.6 | -0.2 | -0.9
COCCn1c(SCc2nc3ccccc3c(=O)[nH]2)nc2ccccc2c1=O | 5.2 | -4.3 | -8.8 | 33.7 | 5.8 | 0.2
Cc1nc2ccccc2n1CC(O)COCC1CC=CCC1 (stereo not drawn) | 41.8 | -28.7 | -4.0 | 86.9* | -4.2 | 9.8
SMILES | HSF1 inhib | Platelet DG rel | dFosB act | HSF-1 act | HSP90 inh | MPTP inh
CN1CCN(c2ccc(S(=O)(=O)N3CCCCC3)cc2NC(=O)/C=C/c2ccc(Cl)c([N+](=O)[O-])c2)CC1 | -0.9 | 7.7 | 52.5* | -0.2 | · | 3.1
Cc1cc(C)c(NC(=O)CSc2nc3ncc(Br)cc3[nH]2)c(Cl)c1 | -23.4 | 4.1 | 69.1* | -43.5 | -0.6 | 2.2
O=C(C[n+]1cccc(C(=O)Nc2ccccc2)c1)c1ccc([N+](=O)[O-])cc1 | 59.8 | -3.7 | -8.0 | 131.8* | 4.3 | 0.9
Cc1ccccc1C(=O)Nc1cccc(C(=O)N/N=C/c2ccc3c(c2)OCO3)c1 | 7.5 | 14.9 | 11.2 | 8.7 | -2.5 | -1.8
O=C(NC1CCCCC1)C(c1ccc2ncccc2c1)N(Cc1ccc2c(c1)OCO2)C(=O)c1cccs1 (stereo not drawn) | 3.5 | 4.8 | -5.6 | -4.7 | -2.1 | 0.4
Brc1ccc2nc(N3CCN(c4ccccc4)CC3)sc2c1 | 41.1 | 3.5 | 6.4 | 73.1* | -2.4 | -1.0
COCCNC(=S)N1CCC(c2nc(-c3ccc(N(C)C)cc3)no2)CC1 | 0.7 | -1.7 | -3.8 | 5.7 | -0.9 | 3.0
O=C(Cc1csc(-c2ccccc2)n1)NCC(=O)Nc1ccc(F)c(F)c1F | · | · | -3.2 | · | · | 0.3
COc1ccccc1C(=O)NCCC(=O)NNC(=O)Cn1ccc(C(F)(F)F)n1 | -77.3* | 3.3 | -7.5 | -81.9 | · | -0.7
COC(C[C@H]1O[C@H]1[C@H](O)[C@H](C)OCc1ccccc1)OC | 0.4 | -2.0 | -1.8 | 1.4 | · | 1.7
Cc1cccc(/N=C/c2sc3ccccc3c2O)n1 | 3.6 | 51.5* | -0.7 | 12.7 | 6.2 | 12.0
COC(=O)c1c(NC(=O)c2ccc(C)o2)sc2c1CCCCC2 | 28.8 | -1.0 | -4.1 | 60.2* | -0.4 | 0.3
O=C(CCC1CCCC1)N=C1SC2CS(=O)(=O)CC2N1c1ccccc1F (stereo not drawn) | 19.4 | -7.7 | -9.4 | 64.3* | 3.8 | -0.1
O=c1c(Cl)c(NCCCO)cnn1-c1nc2ccccc2[nH]1 | 53.7 | 5.2 | -5.4 | 63.2* | 3.7 | 0.2
O=C(Nc1nc(-c2cccs2)c(C(=O)C(F)(F)F)s1)c1ccco1 | -1.3 | 2.2 | -10.3 | -10.8 | -0.9 | 4.2
CC1(C)Cc2c(C#N)c(N)n(-c3ccccc3)c(=S)c2CO1 | 27.9 | 0.5 | -10.2 | ? | -4.0 | 1.8
COc1ccccc1-c1csc(C(O)c2ccccc2)n1 (stereo not drawn) | · | · | · | · | · | 0.4
Cc1cc(C)nc(NC(=O)COc2cc(Cl)cc(Cl)c2)n1 | -71.0* | · | 0.0 | -76.9 | 3.5 | -3.0
Cn1cc([N+](=O)[O-])c(C(=O)Nc2ccc(C(=O)N3CCCCC3)cc2)n1 | 33.3 | -2.1 | 5.6 | ? | 3.6 | -0.3
O=c1ccn([C@@H]2O[C@H](CNCc3ccccc3OCc3ccc(Cl)cc3Cl)[C@@H](O)[C@H]2O)c(=O)[nH]1 | · | · | · | · | · | 0.4
Cc1ccc(OCCC(=O)OCC(=O)NCCNC(=O)COC(=O)CCOc2ccc(C)cc2)cc1 | · | · | · | · | · | -0.1
